Screening results from PubChem.
PNC inhibitor = inhibitors of perinucleolar compartment assembly | PC3M PTB-GFP, PNC prevalence imaging, 16 h; stronger effect = lower value | activity change (PNC), negative = inhibition, % at 10 µM | actives 3.1% (n = 140,000);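 active = readout at or below -70, meaning at least 70% loss of cells showing the perinucleolar compartment, a nuclear body marking cancer cells; inconclusive = readout between -30 and a set limit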;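 also: plate controls were DMSO wells for no effect and camptothecin positive control wells for full effect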
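PC3M cells stably expressing PTB-GFP, 750–1000 cells/well, treated 16 h at 37 °C with compound (23 nl of library stock), in duplicate. After paraformaldehyde fixation and Hoechst stain, imaged at 20x; PNC prevalence scored by image analysis.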
ALDH1A1 inh = blocks purified human ALDH1A1 activity; Purified ALDH1A1, NADH fluorescence, propionaldehyde substrate; actives 7.3% (n = 220,000); Potency, µM (titrated, usually from 75.3 µM), without a hit: top-dose activity, negative = inhibition, most hits filed as inhibitors;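 also: potency is read from the fitted curve at half-maximal effect; plate controls were no enzyme wells and a reference inhibitor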
Target sequence (P00352 whole entry, looked up): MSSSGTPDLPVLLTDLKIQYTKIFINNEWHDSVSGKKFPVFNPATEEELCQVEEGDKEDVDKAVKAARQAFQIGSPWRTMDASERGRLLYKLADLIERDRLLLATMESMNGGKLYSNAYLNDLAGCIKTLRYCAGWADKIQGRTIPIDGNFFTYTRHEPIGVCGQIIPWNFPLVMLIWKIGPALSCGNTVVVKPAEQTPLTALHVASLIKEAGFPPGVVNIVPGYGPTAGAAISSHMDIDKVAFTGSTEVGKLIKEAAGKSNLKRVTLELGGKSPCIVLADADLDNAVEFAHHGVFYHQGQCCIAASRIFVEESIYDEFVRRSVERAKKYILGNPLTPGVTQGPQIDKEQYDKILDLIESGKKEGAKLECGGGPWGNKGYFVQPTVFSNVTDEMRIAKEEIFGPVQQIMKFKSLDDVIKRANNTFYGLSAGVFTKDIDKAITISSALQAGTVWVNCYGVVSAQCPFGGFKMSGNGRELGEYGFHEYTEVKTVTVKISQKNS
HPGD block = inhibitors of human 15-hydroxyprostaglandin dehydrogenase (HPGD). purified HPGD, NADH fluorescence kinetic, PGE2 substrate. Potency, µM, for the others: top-dose activity change, negative = inhibition, most hits filed as inhibitors. actives 4.3% (n = 150,000). AID 894; also: potency is read from the fitted curve at half-maximal effect
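NADH formation kinetics: reaction with 30 uM PGE2 and 1 mM NAD+ (final), 20 nM enzyme, Tris-HCl pH 8 with Tween 20, after 15 min compound preincubation at room temperature. Fluorescence change, last versus first of five reads.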
JMJD2E inh = JMJD2E (human) inhibition. B2RXH2. JMJD2E catalytic domain, FDH-coupled NADH fluorescence (FDH is formaldehyde dehydrogenase). Potency, µM (highest dose often 57.1 µM), for inactives: at the top dose activity change, negative = inhibition, actives largely listed as inhibitors. actives 1.6% (n = 230,000);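 also: potency is read from the fitted curve at half-maximal effect; 0% = wells with enzyme and -100% = buffer wells without enzyme; nearly all actives have a fitted effect of over 50% in size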
* marks the source's active call; other numbers are inactive results; ? = inconclusive; nt = no result shown; ! = not active in a repeat; [ ] = another dose, or the depositor's remark. This is a sample that favours compounds with a hit; in the whole collection about 11% have one here. Unless noted, calls follow the shape of the dose curve; as a rule, active = well fitted inhibition curve with a large enough effect (not every such curve was filed as active); inconclusive = small, poorly fitted or top-dose-only effect, or another doubt; inactive = no such curve, though single readings can be large or run the other way. Unless noted, % is scaled to controls: 0 for no effect and ±100 for the full control effect.

SMILES	PNC inhibitor	ALDH1A1 inh	HPGD block	JMJD2E inh
CCOC(=O)C1=C(C)C(c2ccccc2OC)NC(=S)N1 (centres undefined)	?	3.55µM*	-9.6%	-7.9%
COC(=O)c1cccc(NC(=S)N2CCN(c3ccccc3F)CC2)c1	nt	-10.7%	nt	-9.0%
CSc1nc(C)cc(Nc2ccc(O)c(CN3CCOCC3)c2)n1	nt	1.6%[13.5 µM]	-0.2%	nt
O=C(O)/C=C\C(=O)Nc1ccc(N2CCN(c3ccc(F)cc3)CC2)cc1	nt	8.91µM*	nt	1.6%
CC1CCC2C(=O)N3C(CCC(C)[C@@H]3c3cccc(N4CCOCC4)c3)C(=O)N2C1c1cccc(Br)c1 (some centres undefined)	nt	-2.6%[13.5 µM]	nt	nt
FC(F)Oc1ccc(NC(=S)Nn2cnnc2)cc1	nt	7.94µM*	nt	2.6%
O=C(Nc1ccc(F)cc1)OCCOc1ccc([N+](=O)[O-])cc1	nt	0.8%	nt	4.3%
COc1cc(/C=N/NC(=O)c2cn(-c3cccc(C)n3)cn2)ccc1O	nt	10.3%	nt	-4.6%
O=C(NCCN1CCCC1)c1ccc2c(=O)n(CCc3ccccc3)c(=O)[nH]c2c1	12.6	?	-22.7%	?
Cn1c(N)c(C(=O)COC(=O)COc2ccccc2C#N)c(=O)n(C)c1=O	nt	0.4%	nt	2.0%
Cc1cccnc1NC1(C(F)(F)F)N=C2SCCN2C1=O (centres undefined)	nt	9.6%	nt	0.9%
COc1ccc(CCNC(=O)CCCOc2cccc(C)c2C)cc1OC	nt	nt	nt	-6.5%
CC(C)(N=NC(C)(C)C(=N)N)C(=N)N	nt	31.6µM*!	-8.4%	-8.9%
COc1cccc(-n2c(CN3CCN(c4ccc(C)cc4)C(C)C3)nc3ccc([N+](=O)[O-])cc3c2=O)c1 (centres undefined)	25.8	25.1µM*	-5.4%	0.4%
CC(C)CCN1CCN(Cc2cccc(C(F)(F)F)c2)CC1CCO (centres undefined)	nt	4.9%	nt	5.2%
COc1cccc(/C=c2\sc3nc(-c4cccs4)nn3c2=O)c1OC	?	3.6%	14.1µM*	0.3%
CC1=NN(c2ccccc2)C(=O)/C1=C/C=C/C=C/N(C)C	nt	-12.3%	nt	?
CCOC(=O)NCc1ccc(Cl)c(Cl)c1	?	5.9%	1.5%	2.2%
Cc1cc(OC(=O)c2ccccc2Br)cc(=O)n1C	22.6	6.0%	12.6µM*	5.1%
O=C(CN1CCN(c2ccccc2)CC1)c1ccc2cc[nH]c2c1	?	?	-21.8%	?
CC1(C)CNC(=O)c2sc(NC(=O)c3ccccc3Cl)nc2C1	nt	12.6µM*	nt	-6.5%
CCCCc1nc2c(c3c1C[C@H](C)OC3)CN(C(=O)COC)CC2	nt	3.6%[13.5 µM]	-9.8%	5.2%[11.4 µM]
COc1ccc(/C=C(\C#N)C(N)=O)c(OC)c1	nt	-2.8%[13.5 µM]	-15.7%	nt
COc1ccc(CCNC(=O)C(=O)NCc2ccc(C)cc2)cc1OC	?	3.16µM*	-11.1%	3.1%
NS(=O)(=O)c1ccc(N=Nc2c(=O)[nH]n3c(=O)c4c([nH]c23)CCCC4)cc1	nt	-6.9%	nt	28.2µM*
SMILES	PNC inhibitor	ALDH1A1 inh	HPGD block	JMJD2E inh
O=c1c2[nH]c3ccccc3c2ncn1C1CCCCC1	-9.4	?	-24.1%	?
CCCC1O[C@@H]2C[C@H]3[C@@H]4CCC5=CC(=O)C=C[C@]5(C)C4[C@@H](O)C[C@]3(C)[C@]2(C(=O)CO)O1 (some centres undefined)	nt	6.0%	-14.0%	1.4%
COC(=O)c1cc(-c2ccccc2)sc1N	1.0	?	28.2µM*	-7.4%
O=C(O)[C@@H]1[C@@H]2C[C@H]([C@@H](Br)[C@H]2N2C(=O)CCC2=O)[C@@H]1C(=O)O	nt	-3.2%[13.5 µM]	-6.6%	nt
CC(C)CCn1c(Sc2nc3ccccc3s2)nc2c1c(=O)[nH]c(=O)n2C	?	11.2µM*	nt	4.2%
COC(=O)CN1C(=O)C2(C(C#N)=C(N)Oc3n[nH]c(-c4cccs4)c32)c2ccccc21 (centres undefined)	?	2.24µM*	-2.4%	4.6%
CN(C)c1ccc(CN(C(=O)C2COc3ccccc3O2)C2CCS(=O)(=O)C2)cc1 (centres undefined)	11.1	4.47µM*	nt	-5.2%
CCNC(=O)[C@H](C)/C=C/C(NC(=O)OCc1ccccc1)c1ccc(C(=O)OC)cc1 (some centres undefined)	nt	-13.0%	-8.2%	-2.5%
CCOCCCNC(=O)CN1C(=O)CSc2ccccc21	28.4	10.8%	-9.9%	-2.6%
O=C(O)c1cccc(Cn2c(Cl)c(/C=N/NC(=O)c3ccccc3O)sc2=O)c1	nt	3.6%	nt	-7.2%
CCCCn1c(-c2csc(CC)c2)n[nH]c1=S	?	?	?	-2.8%
CCn1c(SCC(=O)N/N=C/C=C/c2ccccc2[N+](=O)[O-])nnc1-c1ccc(Cl)cc1	?	4.47µM*	-18.9%	3.8%
Cc1ccc(OCCN2C(=O)c3ccccc3C2=O)cc1	?	3.1%	?	10.8%
CCc1ccc(CCC(=O)Nc2ccc(C)c(C)c2)o1	-10.7	12.6µM*	-25.0%	2.4%
CCN(CC)C(=O)CSc1nc2c(sc(=S)n2Cc2ccco2)c(=O)n1-c1ccccc1	18.4	6.31µM*	-9.5%	10.4%
O=C(N=Nc1c(O)n(Cc2ccccc2)c2ccccc12)c1ccc(O)cc1	29.1	12.6µM*	-5.5%	-0.7%
O=c1cc(-c2ccccc2)oc2cc(O)c(O)c(O)c12	nt	15µM*!	28.2µM*	12.6µM*
Cc1[nH]c2ccccc2c1N=Nc1ccccc1C(=O)O	-8.3	?	14.1µM*	-0.2%
O=C(CSc1ccc(-c2ccncc2)nn1)N1CCN(c2ccccc2)CC1	nt	25.1%	nt	-2.8%
CCC(CC)C(=O)Nc1cccc(C(=O)NCCc2ccc(S(N)(=O)=O)cc2)c1	-101.1*	5.2%	-7.1%	1.1%
COc1ccc(N2CCN(S(=O)(=O)c3cc(C)ccc3OC)CC2)cc1	nt	10.0%	nt	-20.9%
CC(=O)c1c(C)[nH]c(C(=O)N(C)C(c2ccccc2)c2ccccc2)c1C	nt	17.8µM*	nt	-22.3%
COc1cc([N+](=O)[O-])ccc1NC(=O)CSc1nnc(C)c(C)n1	nt	-3.5%	nt	-11.1%
CN(C)CCCNC(=O)c1ccc(Cl)c(S(=O)(=O)N(C)c2ccccc2)c1	-108.2*	-3.1%	-14.8%	-3.8%
Cc1cc(-c2nnc(CCC(=O)N(C)C(C)c3cccs3)o2)no1 (centres undefined)	nt	nt	nt	-2.1%
SMILES	PNC inhibitor	ALDH1A1 inh	HPGD block	JMJD2E inh
NC1=NC(=O)/C(=C/c2cn(Cc3ccccc3)c3ccccc23)S1	-9.4	0.8%	28.2µM*	-0.8%
O=c1c2cn[nH]c2[nH]c(=S)n1-c1cccc2ccccc12	-113.4*	-10.3%	-18.4%	-10.7%
Cn1c(-c2sc3cc(C(F)(F)F)cnc3c2-c2ccccn2)n[nH]c1=S	nt	35.5µM*	nt	-13.0%
COC(=O)C(C(=O)Nc1ccccc1C)C1CCCCCC1 (centres undefined)	nt	6.3%	nt	9.9%
CCCN1C(=O)C(O)(CC(=O)c2cccc(OC)c2)c2ccccc21 (centres undefined)	-2.2	4.47µM*	-23.2%	5.5%
Cn1cnnc1SCC(=O)c1ccc2c(c1)OCCO2	14.1	8.91µM*	-22.0%	2.4%
Cc1ccc(NC(=O)Cn2cc(C(F)(F)F)cc(Cl)c2=O)cc1Cl	nt	-8.7%	nt	-14.8%
C[C@@H](C(=O)NCc1ccc(S(C)(=O)=O)cc1)[C@H]1C[C@]1(C)[C@H](NC(=O)OCc1ccccc1)c1ccccc1	-9.3	6.31µM*	-19.1%	4.9%
